# Results taken from the supplement of paper PMC8728848.
# The sample as a whole holds a higher share of the strongest signals than the screen did.
# Assays:
# Experiment in all cases: glycan array binding signal (z-score within array); higher = stronger binding
# Settings in all cases: glycan notation: IUPAC condensed, linker removed
# [1] = target: Gal(b1-4)GlcNAc(b1-3)Gal(b1-4)GlcNAc(b1-3)Gal(b1-4)GlcNAc(b1-3)Gal(b1-4)GlcNAc(b1-3)Gal(b1-4)GlcNAc(b1-2)Man(a1-3)[Gal(b1-4)GlcNAc(b1-3)Gal(b1-4)GlcNAc(b1-3)Gal(b1-4)GlcNAc(b1-3)Gal(b1-4)GlcNAc(b1-3)Gal(b1-4)GlcNAc(b1-2)Man(a1-6)]Man(b1-4)GlcNAc(b1-4)GlcNAc
# Outline: (§1)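 Glycan array data came from 3228 arrays in the Consortium for Functional Glycomics database, and only arrays with an available protein sequence were kept. Glycan names were put into IUPAC-condensed notation, and columns mapping to the same glycan were averaged. The binding signal is a within-array Z-score, averaged across arrays of one protein sequence run at different concentrations or buffers and across linkers. A negative Z-score can be read as non-binding.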
# [2] = target: Gal(b1-6)Gal
# Outline: as §1
# [3] = target: Gal6S(b1-4)Glc6S
# Outline: as §1
# [4] = target: GalNAc(b1-3)GalNAc
# Outline: as §1
# [5] = target: GalNAc(b1-4)GlcNAc
# Outline: as §1
# [6] = target: GalNAc(b1-6)GalNAc
# Outline: as §1
# [7] = target: GalNAc3S(b1-4)GlcNAc
# Outline: as §1
# [8] = target: Glc(b1-6)Glc
# Outline: as §1
# [9] = target: GlcA(b1-3)GlcNAc
# Outline: as §1
# [10] = target: GlcNAc(b1-3)Gal
# Outline: as §1
# [11] = target: GlcNAc(b1-3)Gal(b1-4)Glc
# Outline: as §1
# [12] = target: GlcNAc(b1-3)Gal(b1-4)GlcNAc(b1-3)Gal(b1-4)GlcNAc(b1-2)Man(a1-3)[GlcNAc(b1-3)Gal(b1-4)GlcNAc(b1-3)Gal(b1-4)GlcNAc(b1-2)Man(a1-6)]Man(b1-4)GlcNAc(b1-4)GlcNAc
# Outline: as §1
# [13] = target: GlcNAc(b1-3)[GlcNAc(b1-4)][GlcNAc(b1-6)]GlcNAc
# Outline: as §1
# [14] = target: Man(a1-2)Man(a1-6)[Man(a1-3)]Man(a1-6)[Man(a1-2)Man(a1-2)Man(a1-3)]Man
# Outline: as §1
# [15] = target: Man(a1-2)Man(a1-6)[Man(a1-3)]Man(a1-6)[Man(a1-2)Man(a1-2)Man(a1-3)]Man(b1-4)GlcNAc(b1-4)GlcNAc
# Outline: as §1
# [16] = target: Neu5Ac(a2-3)Gal
# Outline: as §1
# [17] = target: Neu5Ac(a2-3)Gal(b1-3)GalNAc(b1-3)Gal(a1-4)Gal(b1-4)Glc
# Outline: as §1
# [18] = target: Neu5Ac(a2-3)Gal(b1-3)GlcNAc(b1-2)Man(a1-3)[GlcNAc(b1-4)][Neu5Ac(a2-3)Gal(b1-3)GlcNAc(b1-2)Man(a1-6)]Man(b1-4)GlcNAc(b1-4)GlcNAc
# Outline: as §1
# [19] = target: Neu5Ac(a2-3)Gal(b1-4)GlcNAc(b1-2)Man(a1-3)[Neu5Ac(a2-3)Gal(b1-4)GlcNAc(b1-2)Man(a1-6)]Man(b1-4)GlcNAc(b1-4)GlcNAc
# Outline: as §1
# [20] = target: Neu5Ac(a2-3)Gal(b1-4)GlcNAc(b1-2)Man(a1-3)[Neu5Ac(a2-3)Gal(b1-4)GlcNAc(b1-2)Man(a1-6)]Man(b1-4)GlcNAc(b1-4)[Fuc(a1-6)]GlcNAc
# Outline: as §1
# [21] = target: Neu5Ac(a2-3)Gal(b1-4)GlcNAc(b1-3)Gal(b1-4)GlcNAc(b1-3)[Neu5Ac(a2-3)Gal(b1-4)GlcNAc(b1-3)Gal(b1-4)GlcNAc(b1-6)]GalNAc
# Outline: as §1
# [22] = target: Neu5Ac(a2-3)Gal(b1-4)GlcNAc(b1-3)Gal(b1-4)GlcNAc(b1-6)[Gal(b1-3)]GalNAc
# Outline: as §1
# [23] = target: Neu5Ac(a2-3)Gal(b1-4)[Fuc(a1-3)]GlcNAc(b1-6)[Gal(b1-3)]GalNAc
# Outline: as §1
# [24] = target: Neu5Ac(a2-3)Gal6S(b1-4)GlcNAc
# Outline: as §1
# [25] = target: Neu5Ac(a2-3)[GalNAc(b1-4)]Gal(b1-4)GlcNAc
# Outline: as §1
# [26] = target: Neu5Ac(a2-6)Gal(b1-4)GlcNAc(b1-2)Man(a1-3)[GlcNAc(b1-2)Man(a1-6)]Man(b1-4)GlcNAc(b1-4)GlcNAc
# Outline: as §1
# [27] = target: Neu5Ac(a2-6)Gal(b1-4)GlcNAc(b1-3)Gal(b1-4)GlcNAc(b1-3)Gal(b1-4)GlcNAc
# Outline: as §1
# [28] = target: Neu5Ac(a2-6)Gal(b1-4)GlcNAc(b1-3)Gal(b1-4)GlcNAc(b1-3)[Neu5Ac(a2-6)Gal(b1-4)GlcNAc(b1-3)Gal(b1-4)GlcNAc(b1-6)]GalNAc
# Outline: as §1
# [29] = target: Neu5Ac(a2-6)Gal(b1-4)GlcNAc6S
# Outline: as §1
# [30] = target: Neu5Ac(a2-6)GalNAc(b1-4)GlcNAc
# Outline: as §1
# [31] = target: Neu5Ac(a2-6)GalNAc(b1-4)GlcNAc6S
# Outline: as §1
# [32] = target: Neu5Ac(a2-8)Neu5Gc(a2-3)Gal(b1-4)GlcNAc
# Outline: as §1
binder,measurement,setting,value
"Clec12b (Mus musculus), Q149M0 (protein) MSDEVTYATLMLQDSARVRGNQDGNNLRKEGHPAQSSLWRGAALSLMTLCLVLVTGLVTLATMFLQVSNDINSDSEKLSQLQKSIHPQQDNLSESLNSSRKSLTEESLQSQISALLERQEQMATKLCKEFLIHASDHKCNPCPKTWQWYGNSCYYFSINEEKSWSDSRKDCIDKNATLVKIDSTEERDLLQSQLSLTFSFFWLGLSWNSSGRNWLWEDGSFPPPTLFSDKELASFNGSRDCAYFERGNIYASRCSAEIPWICEKTASLVKTEDLD",glycan array binding signal (z-score),[1],0.028
same,glycan array binding signal (z-score),[2],-0.5
same,glycan array binding signal (z-score),[3],1.24
same,glycan array binding signal (z-score),[4],-0.125
same,glycan array binding signal (z-score),[5],0.301
same,glycan array binding signal (z-score),[6],1.14
same,glycan array binding signal (z-score),[7],-0.691
same,glycan array binding signal (z-score),[8],-0.441
same,glycan array binding signal (z-score),[9],-0.05
same,glycan array binding signal (z-score),[10],-0.39
same,glycan array binding signal (z-score),[11],2.54
same,glycan array binding signal (z-score),[12],-0.27
same,glycan array binding signal (z-score),[13],-0.245
same,glycan array binding signal (z-score),[14],-0.526
same,glycan array binding signal (z-score),[15],-0.428
same,glycan array binding signal (z-score),[16],-0.719
same,glycan array binding signal (z-score),[17],-0.593
same,glycan array binding signal (z-score),[18],-0.101
same,glycan array binding signal (z-score),[19],-0.716
same,glycan array binding signal (z-score),[20],11.9
same,glycan array binding signal (z-score),[21],-0.513
same,glycan array binding signal (z-score),[22],-0.721
same,glycan array binding signal (z-score),[23],2.54
same,glycan array binding signal (z-score),[24],-0.451
same,glycan array binding signal (z-score),[25],-0.538
same,glycan array binding signal (z-score),[26],-0.701
same,glycan array binding signal (z-score),[27],-0.719
same,glycan array binding signal (z-score),[28],-0.419
same,glycan array binding signal (z-score),[29],0.459
same,glycan array binding signal (z-score),[30],-0.692
same,glycan array binding signal (z-score),[31],-0.524
same,glycan array binding signal (z-score),[32],-0.719
